{
  "source": "ChEMBL document CHEMBL3988442",
  "about": "“University of Dundee, Small-Polar-MMV Screening Library” (2021)",
  "note": "The whole screen tested about 48,000 compounds, of which about 13,000 (27%) showed an effect of 50% or more. The list shows a part of the results.",
  "data": [
    {"test_system": "Wolbachia pipientis", "test": "Anti-Wolbachia Cell-Based Screen", "assay_type": "functional", "design": "scale not given: in the data most compounds retested in dose-response had high values", "settings": "5 µM", "units": {"Percent Effect": "%"}, "values": [
      {"smiles": "CN(C)C(=O)CNC(=O)c1ccc2ccc(N(C)CC3CC3)n2c1", "Percent Effect": 99.28},
      {"smiles": "C=C(C)COc1ccccc1C(=O)NCCc1nncn1C", "Percent Effect": -0.8083},
      {"smiles": "COc1cccc(C2C3=C(COC3=O)Nc3[nH]nc(C)c32)c1OC", "note": "(configuration not stated)", "Percent Effect": 3.331},
      {"smiles": "CN1CCOC(CNCc2coc(-c3ccccc3Cl)n2)C1", "note": "(configuration not stated)", "Percent Effect": 105.3},
      {"smiles": "Cc1nc(CCNC(=O)C2CC(=O)N(C(C)C)C2)sc1C", "note": "(configuration not stated)", "Percent Effect": -29.36},
      {"smiles": "CC(C#N)CN(C)C(=O)CCNC(=O)C(C)(C)C", "note": "(configuration not stated)", "Percent Effect": 107.7},
      {"smiles": "CC(C)c1cc(NC(=O)CN2CCc3nn(C)c(=O)cc3C2)on1", "Percent Effect": -16.14},
      {"smiles": "CC(C)(C)c1nnc(CN2CCCC(Cn3cncn3)C2)o1", "note": "(configuration not stated)", "Percent Effect": 3.207},
      {"smiles": "Cc1cc(CN2CCC(CNC(=O)c3ccc4[nH]cnc4c3)C2)[nH]n1", "note": "(configuration not stated)", "Percent Effect": 4.896},
      {"smiles": "COCCn1ccnc1C1CCCN(C(=O)c2cccnc2SC)C1", "note": "(configuration not stated)", "Percent Effect": -0.1241},
      {"smiles": "O=C(Cc1ccc2c(c1)CCO2)N1CCN(c2cnccn2)CC1", "Percent Effect": -10.75},
      {"smiles": "Cc1noc(C)c1CCC(=O)N1CCOCC1CCc1cnccn1", "note": "(configuration not stated)", "Percent Effect": 115.4},
      {"smiles": "c1cc(-c2ccn(CCN3CCCC3)n2)cc(-c2nccs2)c1", "Percent Effect": -3.86},
      {"smiles": "CCN(Cc1ccc2c(c1)OCO2)S(=O)(=O)N(C)C(C)C", "Percent Effect": 112.9},
      {"smiles": "CCc1c(C)nc2cc(C3CCN(Cc4ccncc4C)C3)nn2c1O", "note": "(configuration not stated)", "Percent Effect": 81.51},
      {"smiles": "CCNC(=O)C1CCN(c2cc(CC)nc3ccnn23)C1", "note": "(configuration not stated)", "Percent Effect": -6.245},
      {"smiles": "O=C(O)c1coc(COc2cccc3cnccc23)n1", "Percent Effect": -2.104},
      {"smiles": "Cc1ccc(N2CCCC(NCc3ccncc3)C2)nn1", "note": "(configuration not stated)", "Percent Effect": 1.645},
      {"smiles": "CC(C)(C)c1ncc(C(=O)NCCNC(=O)c2ccc(O)cc2)s1", "Percent Effect": 102.8},
      {"smiles": "CN(C)c1ccc(CN(CCCn2ccnc2)Cc2c[nH]cn2)cc1.O=C(O)CC(O)(CC(=O)O)C(=O)O", "Percent Effect": -12.92},
      {"smiles": "O=C(c1n[nH]c(=O)c2ccccc12)N1CCC(O)(CN2CCOCC2)C1", "note": "(configuration not stated)", "Percent Effect": 88.42},
      {"smiles": "CN1CC(=O)N(C2CCNCC2)Cc2c(NCC(C)(C)C)ncnc21", "Percent Effect": 106.7},
      {"smiles": "OCC1CCN(c2ccc(NCc3ccsc3)nc2)CC1", "Percent Effect": -9.25},
      {"smiles": "COCCN(CC1CCCN(C2Cc3ccccc3C2)C1)C(=O)CO", "note": "(configuration not stated)", "Percent Effect": -6.477},
      {"smiles": "CCn1cnnc1C1CCN(C(=O)COCCc2ccccc2)CC1", "Percent Effect": 1.598},
      {"smiles": "CCOCC(O)CN1CCN(C(=O)c2cccc3[nH]ncc23)CC1", "note": "(configuration not stated)", "Percent Effect": -8.301},
      {"smiles": "CCCC(C)(C)NC(=O)CCN1CCOC1=O", "Percent Effect": 8.427},
      {"smiles": "CCOCC(O)CN1CCN(C(=O)c2cc(F)cc(F)c2)CC1", "note": "(configuration not stated)", "Percent Effect": 99.72},
      {"smiles": "Cc1cc(C)c(CNC(=O)N2CCNC(=O)C2)c(=O)[nH]1", "Percent Effect": -6.191},
      {"smiles": "CCCN(Cc1ccccc1)Cn1nc(C)c2c(C)onc2c1=O", "Percent Effect": 10.45},
      {"smiles": "Cc1noc(C)c1CN(C)C(=O)COc1cccc(C#N)c1", "Percent Effect": -12.54},
      {"smiles": "COc1ccccc1CN1CC[C@H](c2nnc(-c3cncn3C)o2)C1", "Percent Effect": -5.308},
      {"smiles": "Cc1cc(NC(=O)Cn2ccc(-c3ccc4c(c3)OCO4)n2)n(C)n1", "Percent Effect": 140.3},
      {"smiles": "O=C(C1CCOCC1)N1C[C@H]2CCC[C@@]2(COc2cccnc2)C1.O=C(O)C(F)(F)F", "Percent Effect": 89.34},
      {"smiles": "O=C(NCc1ccoc1)NC1CCN(c2ncccn2)CC1", "Percent Effect": 15.54},
      {"smiles": "CC(NCc1cn(CCC(N)=O)c2ccccc12)c1nncn1C", "note": "(configuration not stated)", "Percent Effect": -5.557},
      {"smiles": "Cc1cnn(CC2CCCN2C(=O)c2csc(C(C)C)n2)c1", "note": "(configuration not stated)", "Percent Effect": 113.9},
      {"smiles": "Cc1ncc2c(n1)CN(Cc1nnc(Cc3ccccc3)o1)CC2", "Percent Effect": 5.635},
      {"smiles": "O=C(NCCOc1ccc(F)cc1)C1CCCN(C(=O)C2CC2)C1", "note": "(configuration not stated)", "Percent Effect": -0.9975},
      {"smiles": "Cc1cc2[nH]c(CN3CCOC(c4ccc(Cl)cc4)C3)cc(=O)n2n1", "note": "(configuration not stated)", "Percent Effect": -2.359},
      {"smiles": "Cc1ccc(CN2CCN(CC3CC3)[C@@H]3CS(=O)(=O)C[C@@H]32)cc1C", "Percent Effect": -7.096},
      {"smiles": "Cc1nc2c(c(NC(C)C)n1)CCN(C(=O)CCO)CC2", "Percent Effect": 103},
      {"smiles": "CNc1nccnc1C1CN(Cc2ccc3[nH]ccc3c2)CCO1", "note": "(configuration not stated)", "Percent Effect": 136.6},
      {"smiles": "CC(C)n1ccnc1C1CCN(C(=O)c2ccccc2N(C)C)CC1", "Percent Effect": -47.93},
      {"smiles": "CC(C)n1ccnc1C1CCN(C(=O)N2CCCC2)CC1", "Percent Effect": -25.38},
      {"smiles": "COc1cccc(COCC(=O)N2CCCC(c3cc(C)[nH]n3)C2)c1", "note": "(configuration not stated)", "Percent Effect": 9.679},
      {"smiles": "Cc1cnn(CC2CN(Cc3cccc(OC(C)C)c3)CCO2)c1", "note": "(configuration not stated)", "Percent Effect": 92.31},
      {"smiles": "Cc1ccc2[nH]c(=O)c(CNCCCN3CCOCC3)cc2c1", "Percent Effect": 96.42},
      {"smiles": "CCc1nccn1CCCNC(=O)c1cnn(-c2ccccc2OC)c1", "Percent Effect": 86.43},
      {"smiles": "Cc1nc(CN2CCCn3cnc(COCC4CC4)c3C2)cs1.O=C(O)C(F)(F)F", "Percent Effect": -1.787},
      {"smiles": "CNS(=O)(=O)CCCN1CCN(C(C)c2cccnc2)CC1", "note": "(configuration not stated)", "Percent Effect": 7.44},
      {"smiles": "O=C(Nc1cc(C2CCOCC2)[nH]n1)c1cc[nH]n1", "Percent Effect": -3.397},
      {"smiles": "CSC(C)(C)CNC(=O)NCC[S+]([O-])c1ccccc1F", "note": "(configuration not stated)", "Percent Effect": 3.709},
      {"smiles": "N#Cc1ccccc1CN(CC(N)=O)C1CCCC1", "Percent Effect": -5.252},
      {"smiles": "CN(C)Cc1n[nH]c2c1CCN(Cc1cccs1)C2.O=C(O)C(F)(F)F.O=C(O)C(F)(F)F", "Percent Effect": -7.744},
      {"smiles": "CS(=O)(=O)Nc1ccc(-n2c(CCCO)nc3ccccc32)cn1", "Percent Effect": -0.6251},
      {"smiles": "Cc1cc(C)nc(Nc2cccc(C3CCCN(CC4CC4)C3)n2)n1", "note": "(configuration not stated)", "Percent Effect": 109.6},
      {"smiles": "CCn1cc(C(=O)NCc2csc(Br)c2)cn1", "Percent Effect": -5.042},
      {"smiles": "CCOCCOc1ccc(S(=O)(=O)N2CCc3c(nc[nH]c3=O)C2)cc1", "Percent Effect": 99.77},
      {"smiles": "O=C(NC1CCCCC1)N1CCCC1c1nnc2n1CCNC2", "note": "(configuration not stated)", "Percent Effect": 105.9},
      {"smiles": "COc1ccc(N2CCC(N(C)C(C)C(=O)N(C)C)CC2)cc1", "note": "(configuration not stated)", "Percent Effect": 7.179},
      {"smiles": "CN1CC2(CCN(C(=O)COc3ccc(Cl)cc3Cl)CC2)OC1=O", "Percent Effect": -5.539},
      {"smiles": "COc1c(CNCc2ccc(C(=O)NC3CC3)cc2)c(C)nn1C.Cl", "Percent Effect": -2.896},
      {"smiles": "O=S(=O)(CCNCc1cccc2c1OCCO2)N1CCOCC1", "Percent Effect": -15.52},
      {"smiles": "COCC1CN(Cc2cc(C)on2)Cc2cn(C)nc21", "note": "(configuration not stated)", "Percent Effect": 6.327},
      {"smiles": "CC(C)N(Cc1cccc(F)c1)Cc1nc2c(cnn2C)c(=O)[nH]1", "Percent Effect": -9.693},
      {"smiles": "Cc1noc(C)c1CN(C)C(=O)c1n[nH]c(N)c1-c1ccccc1", "Percent Effect": 103.1},
      {"smiles": "Cc1cc(C(=O)NCCn2nc3ccccn3c2=O)[nH]n1", "Percent Effect": -11.84},
      {"smiles": "Cc1nnc(SCCC(=O)N(C)Cc2ccc(Cl)s2)[nH]1", "Percent Effect": 6.778},
      {"smiles": "CC(O)CC(C)(C)CNC(=O)Nc1cnn(-c2ccccc2F)c1", "note": "(configuration not stated)", "Percent Effect": -9.575},
      {"smiles": "c1ccc2c(c1)CC(Cc1cc(N3CCCC3)cnn1)CCO2", "note": "(configuration not stated)", "Percent Effect": -11.32},
      {"smiles": "Cc1cc(C(=O)NCc2ccc(F)cc2)c2c(C3CCNC3)noc2n1", "note": "(configuration not stated)", "Percent Effect": 105.3}
    ]}
  ]
}
